± gives the standard deviation of the averaged measurements. Over roughly 25,000 sequences, “ln(normalized median fluorescence intensity)” has its median near 7.9; the highest 2% begin near 11. This is one part of a sample in which the highest values are shown more often than they occur.
tested on: PfAP2-I AP2 domain 3 (GST-tagged); assay: gcPBM binding intensity (ln(normalized median fluorescence intensity)); higher = stronger DNA binding
How it was run: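 GST-tagged P. falciparum DNA-binding domains produced in E. coli were incubated for 1 h on an Agilent 4 × 180k array of primer-extended double-stranded 36-bp intergenic genomic probes with negative controls. Binding intensity is the highest Masliner-normalised natural-log median intensity across replicate spots of either probe orientation, with bound protein detected by Alexa488 anti-GST antibody at 488 nm.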

Sequence | gcPBM binding intensity (ln)
AATAAAGAAGAAGAAAGTACACATTTCACAAAGGGG [XGTACX_site1308] | 8.23 ± 0.21
TTTTTAACGTATAAGGTGCACTGTATATGGTACTCA | 11 ± 0.33
TTTTCTTACACGAATTTTAAATTCAATATTAAACAT [CACACA_negctrl_site286] | 8.03 ± 0.44
TTTCATATTTTGTCCTGTTTTTTTTTTTTTTTTCTT [CACACA_negctrl_site993] | 7.53 ± 0.59
AATATTGTTCACAAGGTGCTTTTTATTCATACTAAT | 8.86 ± 0.18
TTTATTTGTAACGGTTGTACTTGTATATCATTATGA [XGTACX_site4281] | 7.72 ± 0.4
TTTATTCAAGGAATAGTGCATAATAATAAGTATTAT | 11.2 ± 0.62
AAAAATAAACAATATATAGTTATATATATATATATA [TGCATGCA_negctrl_site82] | 9.29 ± 0.69
TCATTTTAATTAAAAGTGCAAAAAATAATATAACTA [GTGCAC_site9968] | 9.9 ± 0.18
ATTATTATTATATTTTGTACATATGTAACAATATAT [XGTACX_site5780] | 7.83 ± 0.47
TATAAATTTATAAATAGTACATATATTTATATATAT [XGTACX_site6433] | 8.12 ± 0.64
TACTTTTTTTTTTTTTTTTTTTTTTTTTCCCTTTTT [CACACA_negctrl_site761] | 7.47 ± 0.53
AGAAGAAAAGAAATATGTACATAAACGTCTGAACTA [XGTACX_site1699] | 7.8 ± 0.71
AGACCTTTAATTTGTGTGCACATAATTAGTGTACAT [GTGCAC_site9434] | 9.96 ± 0.16
ACACCTATAAATTAAGTGCATTTTTTTTGATGTTAT | 9.45 ± 0.46
CAAATAGCTAGCTGTGCACACAAACATATTTTCCAA [CACACA_site879] | 9.66 ± 0.23
ATATATTTATTAAGGTGTACAAAAATTATGTTGCAT [XGTACX_site7546] | 8.26 ± 0.35
TGAAATAAATAATGCACACTCTACAGATATACGTAT [CACACA_site5270] | 11.1 ± 0.66
TATTGTATATAATAAACACACAATATTAAAAATATA [CACACA_site1057] | 7.4 ± 0.52
ATATATTATATTATATGTACTTAAAAAAGTGCAAAG [XGTACX_site318] | 8.485 ± 0.035
TATTATAATATATTTGTGCACATAATACCTCCGCTA [GTGCAC_site9570] | 10.7 ± 0.18
TTAGAAAAATTATATATACACACTTATATTTATATA [CACACA_site2821] | 7.28 ± 0.4
ATAATATTTTAATGCACACACACAAAAAAAAAAAAA [CACACA_site2891] | 11.2 ± 0.61

Sequence | gcPBM binding intensity (ln)
AGTATAAGCATTATTGTGCACATAATTATAATTTTT | 10.6 ± 0.53
AACATACATAAACACACACACACACCCACAGAGACA [CACACA_site4430] | 8.32 ± 0.22
TAAATGCACATATACACACACCCAATTTTAAGTTTT [CACACA_site7428] | 9.31 ± 0.3
TATAATTTATTAAGGGGTACATATATTTCATGATAA [XGTACX_site5141] | 7.88 ± 0.37
AAAATAGCTGTATAGAGTACATATAAATAATGTTGT [XGTACX_site5692] | 7.57 ± 0.58
AAAAAAAAAGAAAAATGTACATACATAAATATATAT [XGTACX_site5664] | 7.77 ± 0.68
TGCCATCATATCATAGGTACACAAACATATAAAGAA [XGTACX_site4137] | 8.22 ± 0.82
TAATAAAAAAAGTGCACACACATAATATATATATAT [CACACA_site3340] | 9.93 ± 0.37
AAAATTAAAATATCACGTACGAAGAAAAAATTAAGA [XGTACX_site6437] | 7.86 ± 0.54
AACCTTACACAAGGGGTGCAATATTATTTCGATAAA [GTGCAC_site9600] | 11.5 ± 0.66
ATATATATATATAGTGCACACTTAAGAATATAAAGA [CACACA_site4771] | 11.5 ± 0.27
ACTCAAACCTTTAGAGTGCAAAAAAAAAAAAAAAAA [GTGCAC_site9952] | 10 ± 0.21
TGTATAAATATAATCACACATATATATATATATATA [CACACA_site4365] | 9.32 ± 0.53
AAAGGGATGTTCATTCTTTTTTTTTTTTTTGTATAT [CACACA_negctrl_site511] | 7.16 ± 0.6
AAGAAAAGCATAGATGCACACATATATATATATATA [CACACA_site8675] | 9.485 ± 0.078
TTTAGTGAGTTTGTTGTGCACTGAAAAAATTACAAT | 11.1 ± 0.18
TAAATATATAAACACACACACATTAATACAGATATT [CACACA_site5851] | 7.72 ± 0.54
AAATTTATGTGTGCCTGTACATATCAAAGATTTAAG [XGTACX_site8547] | 7.93 ± 0.34
ATGGATTATACGTGCACACATATATACCAATAAATA [CACACA_site4524] | 11.2 ± 0.22
AGGATATGCAGACACACACACATATAGATTTATATA [CACACA_site7100] | 7.74 ± 0.55
GGTTATATATTTTTTGCACACCAAAAAAGAGAATAT [CACACA_site2731] | 9.56 ± 0.14
ATCCTTTATAAATAAGTGCATATAAAAAATAATATT [GTGCAC_site9759] | 10.1 ± 0.3
AAAAAAAATAAAAATATATATATATATATATAAATA [GTGCAC_negctrl_site676] | 7.82 ± 0.53

Sequence | gcPBM binding intensity (ln)
TTCTTATTTGTACTAGTGCAATAGAAAATAAATAAA [GTGCAC_site9731] | 10.9 ± 0.49
ATATCTTATAATACGGTGCACTTGACATGAACAACT [GTGCAC_site9987] | 10.7 ± 0.3
ATTATATACATATATGCACACAAAAAAATATATATT [CACACA_site8508] | 9.04 ± 0.12
TTTTCTTGATTTTGTAGTACATTTTTACGATATTTT [XGTACX_site63] | 7.94 ± 0.55
ACAATGTCATTTGCTAGTACGCATATTGGTTGTAAA [XGTACX_site8924] | 7.76 ± 0.24
GAATAATATGGACATACACACATATACATACCTATA [CACACA_site7075] | 8.07 ± 0.59
TTTTGTTATTTTTTAGTGCATATAAAGGTTGTTAAG | 10.7 ± 0.4
AATTTAATATAATGCACACATAAAAAAAAAATCAAA [CACACA_site1] | 10.9 ± 0.65
AATATAAACCCAAACACACACATATATATATATATA [CACACA_site268] | 9.4 ± 0.37
AACATTTATATAAAAGAACACACATATAAAATATTA [CACACA_site9199] | 7.62 ± 0.61
TTCTCATTCAAATTAGTGCATTTTTGTTATTACATT | 9.81 ± 0.2
GACATATTCCCCCCCACACACACACCCACATACATA [CACACA_site2302] | 10.8 ± 0.26
TATATATATATATAGGTGCAATATTGAAAAAATATC [GTGCAC_site9535] | 11.3 ± 0.47
ATAAAATATATATGCACACACATATATATTTCATAC [CACACA_site3547] | 9.5 ± 0.14
GAATGAATGATAAATTTTTTTTTCTTTTTTTTTTTG [CACACA_negctrl_site333] | 7.09 ± 0.59
TGTAAATAATATAATAGTACGCATATTTTTATTGAA [XGTACX_site284] | 7.87 ± 0.17
TAAAAATTCAATTGCACACGCACATATTTTAATAAG [CACACA_site2014] | 8.8 ± 0.057
GAAATAATTCGATGTGCATGTAACGTTTCCCCAAAG [TGCATGCA_site122] | 8.58 ± 0.54
TTAATTAAATATAGGGGTACATATTATATATGTTTT [XGTACX_site3677] | 7.76 ± 0.42
ATAAACATCTAGTGCTGTACACAATTTGATTTTTTT [XGTACX_site3110] | 8.9 ± 0.31
TTAAAATCTTGAAAAGTGCATTATCATTTTGTAACG [GTGCAC_site9447] | 11.4 ± 0.73
ATTTTTAATGGATAAGTGCATAATATTATGATGCAA | 10.9 ± 0.64
TCCCAATTTCTATCCTGTACAGACATAAATATATAC [XGTACX_site5937] | 8.31 ± 0.49

Sequence | gcPBM binding intensity (ln)
TTTTGTTTTTGTAGAGTGCATAAAGAAGATATGTAT | 11.1 ± 0.86
CTTTTTTTGACCTTAGTGCAAATAACTATATATTAT | 10.5 ± 0.41
TTTCATAACAAAAAAGTGCAAAATAGCACGAACATT [GTGCAC_site9703] | 10.66 ± 0.049
ATAAATTTTTAAACAGCACACATAAATATAATATAT [CACACA_site8691] | 8.28 ± 0.4
TTTTTAATCAGAAATATTTATTAAAGAATTTTATAG [GTGCAC_negctrl_site725] | 7.32 ± 0.34
CATATATAAAATATATGTACTTATAGAACATAATTT [XGTACX_site1936] | 7.3 ± 0.35
TTATCGGTATAATATAGTACATATAGATATATAATA [XGTACX_site1440] | 7.7 ± 0.39
AAGATAAAATTATGCACACATACGAATAATTTTAAA [CACACA_site1705] | 9.79 ± 0.39
CTTAAATTAATTTGGGTGCATATATTTGTACACATT [GTGCAC_site9948] | 10.8 ± 0.53
TATACTTTATATATTTTGTATATATATTTTTTTTAT [TGCATGCA_negctrl_site530] | 7.5 ± 0.28
AAATTTAATTTTATATCACACATTAAATTTTAATGG [CACACA_site4251] | 7.65 ± 0.58
TTCTTCTGTTTTATTACACACCATTTTGTGGATACA [CACACA_site5181] | 8.38 ± 0.71
TTTTTTTCTCACAATCGTACATAAATACATATATAT [XGTACX_site3150] | 8.12 ± 0.54
TATGTGCACCCATGTACATGCGGACATATGTTATAT [TGCATGCA_site383] | 11 ± 0.9
TTAAAAAAATATTGAAGTACACACATTATAAACTTT [XGTACX_site3548] | 7.89 ± 0.38
TTATACCTATATTTAACACACATTTGATAAAGTGCC [CACACA_site6732] | 7.76 ± 0.61
CTTATATTAATTATTACACACATATTTATAAATGCA [CACACA_site6501] | 8.07 ± 0.47
ACCAATAATATACATACACACATAAAGGTTTATATA [CACACA_site315] | 7.95 ± 0.44
ATAAAAAAAAATATTTGTACACATATTTATATATTA [XGTACX_site8147] | 7.63 ± 0.36
TTTAATTAAATATGTATATATATTCATGTATGTATA [GTGCAC_negctrl_site14] | 7.68 ± 0.26
AAATAGTTGTTAAAGGTGCACAATATGGATATAAGA | 11.5 ± 0.38
ATTATGCACCAACACACACACACACTCCTAAAAAAT [CACACA_site8822] | 11.4 ± 0.95
AAAAAAAAAAAAAGTACACACTTTTGCGTACATGTA [CACACA_site7449] | 8.06 ± 0.63
